Test results reported in publication PMC5540273 (PLoS ONE, 2017).

test system: T1, MLK1; conditions: concentration: 1 μM, replicates: in singlicate; n = 1
T1 construct: gene MAP3K9
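Also: KINOMEscan kinase panel screen.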

Q: Which “%Inh” value does the source give for `c1ccc(-c2ccnc3[nH]ccc23)cc1` [SB-693578] here?
A: The value was 0%.

Q: With `COc1ccc(Nc2nccc(N3CCC(NC(=O)C(C)c4ccc(Cl)cc4)C3)n2)cc1` (stereo not drawn) [GSK1379735] as the compound, how does the “%Inh” value read?
A: The value was 0%.

Q: With `Nc1nccc(-c2c(-c3ccc(F)cc3)ncn2C2CCN(Cc3ccccc3)CC2)n1` [SB-219980] as the compound, how does the “%Inh” value read?
A: The value was 11%.

Q: How did the “%Inh” value turn out when `Cl.Cl.Cl.N#Cc1ccc(CCNc2nccc(-c3cccc(CN4CCNCC4)c3)n2)cc1` [GSK2137462] was run?
A: The value was 0%.

Q: How did the “%Inh” value turn out when `Cc1cccc2c(-c3ccncn3)c(-c3ccc(F)cc3)nn12` [GW515532] was run?
A: Its value is 0%.

Q: `O=C(Nc1n[nH]c2nc(-c3cccs3)c(Br)cc12)C1CC1` [SB-735297] was tested. Which “%Inh” value did it give?
A: Its value is 0%.

Q: How did the “%Inh” value turn out when `CC(=O)c1c(C)c2cnc(Nc3ccn(C)n3)nc2n(C2CCCC2)c1=O` was run?
A: Its value is 0%.

Q: With `COc1cccc(NC(=O)Nc2ccc(C)c(-c3ccc(C(=O)Nc4ccncc4)cc3)c2)c1` [GSK1398474] as the compound, how does the “%Inh” value read?
A: Its value is 10%.

Q: `CCc1ccc(-c2ccc3c(c2)-c2n[nH]cc2S(=O)(=O)N3C)cc1` was tested. Which “%Inh” value did it give?
A: The value was 13%.

Q: For `CNc1nc(-c2ccc3c(N)n[nH]c3c2)cc(N2C[C@@H](C(=O)Nc3ccccc3)CC[C@H]2C)n1` [GSK2298859], which “%Inh” value is on record?
A: The value was 0%.

Q: How did the “%Inh” value turn out when `COc1cccc(C2=C(Nc3cc(Cl)c(O)c(Cl)c3)C(=O)NC2=O)c1` [SB-390767] was run?
A: Its value is 0%.

Q: Which “%Inh” value does the source give for `Cn1cncc1C(=O)NC1CCN(c2ccnc(Nc3ccc(F)cc3)n2)C1` (stereo not drawn) [GSK1379717] here?
A: The value was 0%.

Q: Which “%Inh” value does the source give for `Fc1ccc(-c2nc3n(c2-c2ccncc2)CCS3)cc1` [GI98581] here?
A: Its value is 3%.

Q: `CS(=O)(=O)CCNCc1nc(-c2ccc3ncnc(Nc4ccc(OCc5ccccc5)c(Cl)c4)c3c2)cs1.Cl` [GW582764] was tested. Which “%Inh” value did it give?
A: The value was 0%.

Q: For `COc1ccc(Nc2nccc(NCCNC(=O)Nc3cc(C)ccc3C)n2)cc1` [GSK1379899], which “%Inh” value is on record?
A: Its value is 0%.

Q: How did the “%Inh” value turn out when `O=c1cc(N2CCOCC2)nc2n(Cc3cccc(Cl)c3Cl)c3ccccc3n12` [GSK2299009] was run?
A: The value was 0%.

Q: With `FC(F)(F)c1ccccc1-c1cc(-c2c[nH]nc2-c2ccccn2)ccn1` [GW679396] as the compound, how does the “%Inh” value read?
A: Its value is 0%.

Q: With `Cn1cncc1-c1cc2c(Nc3ccc(OCc4ccccc4)cc3)ncnc2cn1` [GW281179] as the compound, how does the “%Inh” value read?
A: Its value is 0%.

Q: `COc1ccc(CSc2nnc(-c3ccc4c(c3)CCO4)o2)cc1` was tested. Which “%Inh” value did it give?
A: Its value is 0%.

Q: For `CC(=O)c1cccc(NC(=O)NC2CCN(c3ccnc(Nc4ccc(F)cc4)n3)C2)c1` (stereo not drawn) [GSK1379710], which “%Inh” value is on record?
A: Its value is 0%.

Q: Which “%Inh” value does the source give for `CNc1cc(-c2ccc3c(N)n[nH]c3c2)nc(N)n1` [GSK2224810] here?
A: Its value is 7%.

Q: How did the “%Inh” value turn out when `Cc1nccc(-c2c(-c3ccc(F)cc3)ncn2CCCN2CCOCC2)n1.Cl` [SB-282975] was run?
A: Its value is 0%.

Q: For `Cc1ccccc1-c1cc(-c2c[nH]nc2-c2ccccn2)ccn1` [GW680061], which “%Inh” value is on record?
A: The value was 0%.

Q: For `COc1nccc(-c2c(-c3ccc(F)cc3)ncn2CCCN2CCOCC2)n1` [SB-282852], which “%Inh” value is on record?
A: The value was 0%.

Q: How did the “%Inh” value turn out when `Cc1ccc(-c2nc(Nc3ccncc3)c3ccccc3n2)s1` [GSK189015] was run?
A: The value was 6%.

Q: Which “%Inh” value does the source give for `Nc1cccc(-c2ccc3c(N)n[nH]c3c2)n1` [GSK2192730] here?
A: The value was 0%.

Q: How did the “%Inh” value turn out when `COC(=O)C(NC(=O)NC1CCN(c2ccnc(Nc3ccc(F)cc3)n2)C1)c1ccccc1` (stereo not drawn) [GSK1379712] was run?
A: Its value is 0%.

Q: How did the “%Inh” value turn out when `CN1c2ccc(-c3ccc(C(N)=O)cc3)cc2-c2[nH]ncc2S1(=O)=O` was run?
A: The value was 19%.

Q: `CC(=O)c1c(C)c2cnc(Nc3ccc(N4CCNCC4)cn3)nc2n(C2CCCC2)c1=O` was tested. Which “%Inh” value did it give?
A: Its value is 0%.

Q: How did the “%Inh” value turn out when `CS(=O)(=O)Cc1ccc(Nc2nccc(-c3c(-c4cccc(NC(=O)C5CCCCC5)c4)nn4ncccc34)n2)cc1` [GSK350559] was run?
A: The value was 2%.

Q: With `Cc1ccc(NC(=O)Nc2ccccc2)cc1-c1ccc(C(=O)Nc2ccncc2)cc1` [GSK1398471] as the compound, how does the “%Inh” value read?
A: The value was 0%.

Q: For `NS(=O)(=O)c1cccc(N/C=C2\C(=O)Nc3ccc(S(=O)(=O)Cc4c(Cl)cccc4Cl)cc32)c1` [GSK398099], which “%Inh” value is on record?
A: Its value is 0%.

Q: Which “%Inh” value does the source give for `COc1ccc2cc(-c3nc(-c4ccccc4C(C)C)[nH]c3-c3ccncc3)ccc2c1` [SB-660566] here?
A: The value was 0%.

Q: How did the “%Inh” value turn out when `O=C(Nc1n[nH]c2cc(-c3ccsc3)ccc12)C1CC1` [SB-732932] was run?
A: Its value is 3%.

Q: How did the “%Inh” value turn out when `COc1cccc(CNC(=O)NC2CCN(c3ccnc(Nc4ccc(F)cc4)n3)C2)c1` (stereo not drawn) [GSK1379723] was run?
A: Its value is 0%.

Q: `Cc1cnc(N)c(/C=C/c2cncc(C(=O)NCCc3ccc(Cl)cc3Cl)c2)c1.Cl` [GSK190937] was tested. Which “%Inh” value did it give?
A: Its value is 0%.

test system: MLK2; conditions: concentration: 1 μM, replicates: in singlicate; n = 1

Q: `c1ccc(-c2ccnc3[nH]ccc23)cc1` [SB-693578] was tested. Which “%Inh” value did it give?
A: The value was 0%.

Q: How did the “%Inh” value turn out when `COc1ccc(Nc2nccc(N3CCC(NC(=O)C(C)c4ccc(Cl)cc4)C3)n2)cc1` (stereo not drawn) [GSK1379735] was run?
A: Its value is 43%.

Q: For `Nc1nccc(-c2c(-c3ccc(F)cc3)ncn2C2CCN(Cc3ccccc3)CC2)n1` [SB-219980], which “%Inh” value is on record?
A: Its value is 8%.

Q: Which “%Inh” value does the source give for `Cl.Cl.Cl.N#Cc1ccc(CCNc2nccc(-c3cccc(CN4CCNCC4)c3)n2)cc1` [GSK2137462] here?
A: Its value is 0%.

Q: With `Cc1cccc2c(-c3ccncn3)c(-c3ccc(F)cc3)nn12` [GW515532] as the compound, how does the “%Inh” value read?
A: The value was 28%.

Q: How did the “%Inh” value turn out when `O=C(Nc1n[nH]c2nc(-c3cccs3)c(Br)cc12)C1CC1` [SB-735297] was run?
A: The value was 0%.

Q: With `CC(=O)c1c(C)c2cnc(Nc3ccn(C)n3)nc2n(C2CCCC2)c1=O` as the compound, how does the “%Inh” value read?
A: Its value is 21%.

Q: `COc1cccc(NC(=O)Nc2ccc(C)c(-c3ccc(C(=O)Nc4ccncc4)cc3)c2)c1` [GSK1398474] was tested. Which “%Inh” value did it give?
A: The value was 14%.

Q: How did the “%Inh” value turn out when `CCc1ccc(-c2ccc3c(c2)-c2n[nH]cc2S(=O)(=O)N3C)cc1` was run?
A: Its value is 16%.

Q: How did the “%Inh” value turn out when `CNc1nc(-c2ccc3c(N)n[nH]c3c2)cc(N2C[C@@H](C(=O)Nc3ccccc3)CC[C@H]2C)n1` [GSK2298859] was run?
A: Its value is 0%.

Q: With `COc1cccc(C2=C(Nc3cc(Cl)c(O)c(Cl)c3)C(=O)NC2=O)c1` [SB-390767] as the compound, how does the “%Inh” value read?
A: Its value is 4%.

Q: With `Cn1cncc1C(=O)NC1CCN(c2ccnc(Nc3ccc(F)cc3)n2)C1` (stereo not drawn) [GSK1379717] as the compound, how does the “%Inh” value read?
A: The value was 0%.

Q: Which “%Inh” value does the source give for `Fc1ccc(-c2nc3n(c2-c2ccncc2)CCS3)cc1` [GI98581] here?
A: The value was 19%.

Q: Which “%Inh” value does the source give for `CS(=O)(=O)CCNCc1nc(-c2ccc3ncnc(Nc4ccc(OCc5ccccc5)c(Cl)c4)c3c2)cs1.Cl` [GW582764] here?
A: Its value is 0%.

Q: With `COc1ccc(Nc2nccc(NCCNC(=O)Nc3cc(C)ccc3C)n2)cc1` [GSK1379899] as the compound, how does the “%Inh” value read?
A: The value was 36%.

Q: For `O=c1cc(N2CCOCC2)nc2n(Cc3cccc(Cl)c3Cl)c3ccccc3n12` [GSK2299009], which “%Inh” value is on record?
A: Its value is 32%.

Q: Which “%Inh” value does the source give for `FC(F)(F)c1ccccc1-c1cc(-c2c[nH]nc2-c2ccccn2)ccn1` [GW679396] here?
A: The value was 0%.

Q: `Cn1cncc1-c1cc2c(Nc3ccc(OCc4ccccc4)cc3)ncnc2cn1` [GW281179] was tested. Which “%Inh” value did it give?
A: The value was 0%.

Q: How did the “%Inh” value turn out when `COc1ccc(CSc2nnc(-c3ccc4c(c3)CCO4)o2)cc1` was run?
A: The value was 15%.

Q: How did the “%Inh” value turn out when `CC(=O)c1cccc(NC(=O)NC2CCN(c3ccnc(Nc4ccc(F)cc4)n3)C2)c1` (stereo not drawn) [GSK1379710] was run?
A: The value was 0%.

Q: `CNc1cc(-c2ccc3c(N)n[nH]c3c2)nc(N)n1` [GSK2224810] was tested. Which “%Inh” value did it give?
A: The value was 0%.

Q: Which “%Inh” value does the source give for `Cc1nccc(-c2c(-c3ccc(F)cc3)ncn2CCCN2CCOCC2)n1.Cl` [SB-282975] here?
A: The value was 22%.

Q: With `Cc1ccccc1-c1cc(-c2c[nH]nc2-c2ccccn2)ccn1` [GW680061] as the compound, how does the “%Inh” value read?
A: The value was 2%.

Q: Which “%Inh” value does the source give for `COc1nccc(-c2c(-c3ccc(F)cc3)ncn2CCCN2CCOCC2)n1` [SB-282852] here?
A: Its value is 0%.

Q: With `Cc1ccc(-c2nc(Nc3ccncc3)c3ccccc3n2)s1` [GSK189015] as the compound, how does the “%Inh” value read?
A: The value was 49%.

Q: `Nc1cccc(-c2ccc3c(N)n[nH]c3c2)n1` [GSK2192730] was tested. Which “%Inh” value did it give?
A: Its value is 0%.

Q: How did the “%Inh” value turn out when `COC(=O)C(NC(=O)NC1CCN(c2ccnc(Nc3ccc(F)cc3)n2)C1)c1ccccc1` (stereo not drawn) [GSK1379712] was run?
A: The value was 0%.

Q: For `CN1c2ccc(-c3ccc(C(N)=O)cc3)cc2-c2[nH]ncc2S1(=O)=O`, which “%Inh” value is on record?
A: The value was 26%.

Q: How did the “%Inh” value turn out when `CC(=O)c1c(C)c2cnc(Nc3ccc(N4CCNCC4)cn3)nc2n(C2CCCC2)c1=O` was run?
A: Its value is 0%.

Q: `CS(=O)(=O)Cc1ccc(Nc2nccc(-c3c(-c4cccc(NC(=O)C5CCCCC5)c4)nn4ncccc34)n2)cc1` [GSK350559] was tested. Which “%Inh” value did it give?
A: The value was 7%.

Q: With `Cc1ccc(NC(=O)Nc2ccccc2)cc1-c1ccc(C(=O)Nc2ccncc2)cc1` [GSK1398471] as the compound, how does the “%Inh” value read?
A: The value was 0%.

Q: How did the “%Inh” value turn out when `NS(=O)(=O)c1cccc(N/C=C2\C(=O)Nc3ccc(S(=O)(=O)Cc4c(Cl)cccc4Cl)cc32)c1` [GSK398099] was run?
A: The value was 0%.

Q: How did the “%Inh” value turn out when `COc1ccc2cc(-c3nc(-c4ccccc4C(C)C)[nH]c3-c3ccncc3)ccc2c1` [SB-660566] was run?
A: Its value is 0%.

Q: For `O=C(Nc1n[nH]c2cc(-c3ccsc3)ccc12)C1CC1` [SB-732932], which “%Inh” value is on record?
A: Its value is 0%.

Q: With `COc1cccc(CNC(=O)NC2CCN(c3ccnc(Nc4ccc(F)cc4)n3)C2)c1` (stereo not drawn) [GSK1379723] as the compound, how does the “%Inh” value read?
A: The value was 0%.

Q: With `Cc1cnc(N)c(/C=C/c2cncc(C(=O)NCCc3ccc(Cl)cc3Cl)c2)c1.Cl` [GSK190937] as the compound, how does the “%Inh” value read?
A: Its value is 0%.
